# According to PubChem BioAssay (NCATS):
# Results filed as inconclusive are left out. Where a call stands in place of a potency, no number is given. Activity calls are given as the source filed them. Unless noted, the call rests on the fitted dose curve; in most records, active means well fitted curve in the direction sought with a large enough effect; inconclusive means small, poorly fitted or top-dose-only effect, or another doubt; inactive means no such curve, though single readings can be large; an effect the other way counts as inactive or inconclusive.
# What was measured:
# [1] = AP1 Signaling Pathway (AID 357; active means well fitted curve in either direction with a large enough effect, not every such curve was filed as active); conditions: ME-180 AP-1-bla reporter, EGF-induced, beta-lactamase ratio, 5 h; at 7.69 µM (top of the series) unless noted
# Summary of the method: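 AP-1-bla ME-180 cells with beta-lactamase reporter under AP-1 response element, stimulated with EC50 EGF; compounds titrated, 5 hours at 37 degrees Celsius. CCF4 read at 460/530 nm ratio; positive and negative modulators judged by AC50.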
# [2] = NFAT Signaling Pathway (AID 444; active means well fitted curve in either direction with a large enough effect, not every such curve was filed as active;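 further: carbachol stimulus at about its EC50 of 1 µM final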); conditions: Jurkat NFAT-bla M1, carbachol, beta-lactamase ratio, 5 h; at 7.69 µM (top of the series) unless noted
# Summary of the method: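 Jurkat cells with NFAT-driven β-lactamase reporter and co-expressed M1 receptor, stimulated with carbachol (final 1 uM, ~EC50), compound titration, 5 h at 37 °C. CCF4 loaded 1 h at RT; 460/530 nm ratio gave %activity and AC50.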
# [3] = Stat Signaling Pathway (AID 446; active means well fitted curve in either direction with a large enough effect, not every such curve was filed as active;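 further: ME-180 cervical cancer cells given 40 pM IL-6 alongside compound; SIE-controlled beta-lactamase reporter measured as 460/530 nm FRET emission ratio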); conditions: ME-180 (cervical carcinoma) SIE beta-lactamase reporter, IL-6 stimulated, 5 h; at 7.69 µM (top of the series) unless noted
# Summary of the method: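 IL-6/STAT signaling read in ME-180 cells via an SIE beta-lactamase reporter. Stimulus was 40 pM IL-6 (its AC50) for 5 hrs, so both activation and inhibition register.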
# [4] = target: Glucocorticoid receptor (Homo sapiens) (UniProt P04150); experiment: GR-GFP Redistribution (AID 450;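 active means compounds whose dose series gives a full or clear partial fitted curve of increased nuclear translocation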; further: potency means the concentration at half of the fitted maximal effect); conditions: U2OS GR-GFP nuclear translocation, laser cytometry, 2 h
# Sequence of Glucocorticoid receptor (Homo sapiens) (P04150 whole entry, looked up, the tested form may be a part): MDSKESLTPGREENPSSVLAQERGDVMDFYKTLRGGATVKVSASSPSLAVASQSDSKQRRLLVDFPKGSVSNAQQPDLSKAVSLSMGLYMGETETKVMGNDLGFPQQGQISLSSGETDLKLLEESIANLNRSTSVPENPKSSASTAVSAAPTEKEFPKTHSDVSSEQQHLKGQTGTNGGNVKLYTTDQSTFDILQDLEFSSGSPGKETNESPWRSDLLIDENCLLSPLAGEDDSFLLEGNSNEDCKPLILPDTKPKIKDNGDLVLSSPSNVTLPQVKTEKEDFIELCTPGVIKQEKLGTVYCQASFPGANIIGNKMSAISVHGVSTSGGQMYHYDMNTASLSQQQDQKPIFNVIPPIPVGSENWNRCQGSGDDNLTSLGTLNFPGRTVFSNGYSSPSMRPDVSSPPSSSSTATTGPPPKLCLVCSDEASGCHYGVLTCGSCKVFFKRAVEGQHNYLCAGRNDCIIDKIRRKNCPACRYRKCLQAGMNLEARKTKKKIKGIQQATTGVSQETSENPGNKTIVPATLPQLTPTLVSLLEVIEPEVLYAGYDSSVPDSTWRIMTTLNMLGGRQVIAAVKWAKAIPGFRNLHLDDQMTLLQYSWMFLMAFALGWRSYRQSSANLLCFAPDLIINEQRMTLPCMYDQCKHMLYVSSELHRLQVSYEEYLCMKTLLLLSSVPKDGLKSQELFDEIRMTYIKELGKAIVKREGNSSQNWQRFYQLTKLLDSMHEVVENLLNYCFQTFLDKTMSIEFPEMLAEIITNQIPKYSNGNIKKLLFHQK
# [5] = target: Glucocorticoid receptor (Homo sapiens) (UniProt P04150); experiment: GR-EFC Redistribution (AID 451; calls by dose curve; further: potency means the concentration at half of the fitted maximal effect); conditions: CHO-K1 GR-EFC translocation, beta-gal luminescence, 2 h
# Summary of the method: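 CHO-K1 cells expressing nuclear EA and GR-ED fragments of b-gal; compounds titrated up to 46 uM final, 2 h at 37 C. GR nuclear translocation read as complemented b-gal luminescence after 1 h RT detection.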
# [6] = target: Mitogen-activated protein kinase 10 (Mus musculus) (UniProt Q61831); experiment: JNK3 AlphaScreen Assay (AID 530; active means well fitted curve in either direction with a large enough effect, not every such curve was filed as active;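 further: kinase came from lysate of stimulated human HepG2 cells; signal reports phosphorylation of biotinylated GST-cJun 1-79 at Ser73 with 10 µM ATP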)
# Summary of the method: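 Pre-activated (IL-1β/TNFα) JNK3 in HepG2 lysates phosphorylates biotin-GST-cJun(1-79), 10 uM ATP; anti-phospho-cJun(Ser73) AlphaScreen read at room temperature, pH 7.6 Tris buffer. Compounds pre-incubated 15 min as titrations.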
# [7] = target: 3',5'-cyclic-AMP phosphodiesterase 4B (Homo sapiens) (UniProt Q07343); experiment: qHTS Assay for Inhibitors of PDE-IV (AID 607; active means well fitted activation curve with a large enough effect in the main read-out, with a control signal flat, not every such curve was filed as active)
# Sequence of 3',5'-cyclic-AMP phosphodiesterase 4B (Homo sapiens) (Q07343 whole entry, looked up): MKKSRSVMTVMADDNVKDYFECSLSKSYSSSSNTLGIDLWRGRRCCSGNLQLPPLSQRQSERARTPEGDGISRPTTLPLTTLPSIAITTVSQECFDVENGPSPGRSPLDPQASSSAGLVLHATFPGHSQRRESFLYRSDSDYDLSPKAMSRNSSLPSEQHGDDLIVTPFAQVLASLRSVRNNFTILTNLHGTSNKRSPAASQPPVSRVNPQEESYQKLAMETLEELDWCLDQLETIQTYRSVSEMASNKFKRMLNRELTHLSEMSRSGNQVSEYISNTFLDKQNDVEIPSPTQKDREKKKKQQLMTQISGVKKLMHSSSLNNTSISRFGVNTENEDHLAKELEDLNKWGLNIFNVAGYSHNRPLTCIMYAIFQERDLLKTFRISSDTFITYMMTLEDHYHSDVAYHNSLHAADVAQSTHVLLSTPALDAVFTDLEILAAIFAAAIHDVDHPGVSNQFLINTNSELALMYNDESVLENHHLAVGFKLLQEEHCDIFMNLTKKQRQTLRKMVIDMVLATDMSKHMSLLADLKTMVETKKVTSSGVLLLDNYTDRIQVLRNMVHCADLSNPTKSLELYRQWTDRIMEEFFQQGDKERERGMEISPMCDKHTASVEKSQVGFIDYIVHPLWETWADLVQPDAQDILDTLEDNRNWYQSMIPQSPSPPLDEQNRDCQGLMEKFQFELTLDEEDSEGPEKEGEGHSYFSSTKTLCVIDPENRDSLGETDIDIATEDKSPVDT
# Summary of the method: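 Live HEK293 cells with a modified cyclic nucleotide-gated (CNG) channel report intracellular cAMP via membrane-potential dye fluorescence (ex 535/em 590 nm). Endogenous PDE-IV was targeted. Compounds were tested at up to 22.9 uM final; RO 20-1724 100 uM served as control.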
# [8] = qHTS Assay for Lipid Storage Modulators (AID 1519; calls by dose curve); conditions: Drosophila S3 cells, BODIPY lipid droplet/cell ratio, laser cytometry, cells loaded with oleic acid
# Summary of the method: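 Cells seeded at 5,000 per well were treated with compounds over a concentration series and loaded with oleic acid (400 uM, as added). Lipid droplet fluorescence (488 nm excitation, 500-530 nm channel) was read by laser-scanning cytometry and normalized to 20 uM Triacsin C.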
# [9] = target: ATP-dependent 6-phosphofructokinase (Trypanosoma brucei brucei) (UniProt O15648); experiment: qHTS Assay to Find Inhibitors of T. brucei phosphofructokinase: hit validation (AID 492961)
# Sequence of ATP-dependent 6-phosphofructokinase (Trypanosoma brucei brucei) (O15648 whole entry, looked up): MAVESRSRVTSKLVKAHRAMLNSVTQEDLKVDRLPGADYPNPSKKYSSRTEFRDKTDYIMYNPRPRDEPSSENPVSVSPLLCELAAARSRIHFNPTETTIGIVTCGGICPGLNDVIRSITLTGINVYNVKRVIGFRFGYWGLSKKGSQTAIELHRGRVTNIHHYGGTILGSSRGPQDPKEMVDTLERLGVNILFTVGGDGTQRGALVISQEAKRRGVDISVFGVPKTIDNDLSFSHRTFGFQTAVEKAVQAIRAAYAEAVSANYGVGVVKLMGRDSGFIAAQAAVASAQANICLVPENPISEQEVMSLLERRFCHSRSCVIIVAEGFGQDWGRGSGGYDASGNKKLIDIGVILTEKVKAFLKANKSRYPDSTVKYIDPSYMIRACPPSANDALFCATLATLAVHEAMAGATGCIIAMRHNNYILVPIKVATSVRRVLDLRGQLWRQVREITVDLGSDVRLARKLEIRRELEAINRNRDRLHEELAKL
# Summary of the method: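 Luminescence from ADP-Glo reports ADP generated as T. brucei PFK (1.25 nM) phosphorylates 0.5 mM fructose-6-phosphate using 0.1 mM ATP. Reactions ran 45 min at room temperature, pH 8.0.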
# [10] = target: Luciferin 4-monooxygenase (Photinus pyralis) (UniProt P08659); experiment: Biochemical firefly luciferase enzyme assay for NPC (AID 624030);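 further: purified P. pyralis luciferase at 10 nM with luciferin and ATP substrate; nearly all actives have a fitted effect of over 70% in size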
# Sequence of Luciferin 4-monooxygenase (Photinus pyralis) (P08659 whole entry, looked up): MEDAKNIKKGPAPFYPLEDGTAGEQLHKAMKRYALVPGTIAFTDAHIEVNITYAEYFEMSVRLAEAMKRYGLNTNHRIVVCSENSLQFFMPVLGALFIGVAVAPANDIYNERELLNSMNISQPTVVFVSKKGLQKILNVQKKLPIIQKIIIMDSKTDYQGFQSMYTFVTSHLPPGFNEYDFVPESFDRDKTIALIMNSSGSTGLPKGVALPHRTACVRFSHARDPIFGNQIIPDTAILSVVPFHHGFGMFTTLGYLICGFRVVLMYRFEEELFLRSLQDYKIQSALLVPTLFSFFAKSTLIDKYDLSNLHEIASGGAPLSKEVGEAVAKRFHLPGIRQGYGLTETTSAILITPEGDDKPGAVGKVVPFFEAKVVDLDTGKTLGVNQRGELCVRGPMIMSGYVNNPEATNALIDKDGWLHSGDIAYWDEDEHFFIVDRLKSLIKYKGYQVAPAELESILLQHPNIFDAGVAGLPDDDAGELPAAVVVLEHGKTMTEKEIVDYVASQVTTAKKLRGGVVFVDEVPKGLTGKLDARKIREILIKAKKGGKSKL
# Summary of the method: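 Purified P. pyralis luciferase at 10 nM in 50 mM Tris Acetate (final), luminescence read within 5 minutes of enzyme addition to compounds. Activity normalised to PTC124 versus DMSO; concentration-response curves classed by r2, magnitude and activity.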
# [11] = S16 Schwann cell viability assay (CellTiter-Glo assay) (AID 624031);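 further: cellular ATP luminescence as a viability measure; nearly all actives have a fitted effect of over 70% in size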
# Summary of the method: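 Untransfected S16 rat Schwann cells; compound 24 h, 37 °C/5% CO2; CellTiter-Glo ATP luminescence. % activity vs no-cell wells and DMSO controls (0%); concentration-effect curves classed by r2, response magnitude, activity.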
# [12] = S16 Schwann cell PMP22 intronic element firefly luciferase assay (AID 624032); further: nearly all actives have a fitted effect of over 30% in size
# Summary of the method: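 Rat S16 Schwann cells stably carrying firefly luciferase driven by a PMP22 intronic element, in 10% FBS, treated 24 h at 37 C. ONE-Glo luminescence normalized to PTC124 control and DMSO (0%); curves classed by r2, magnitude and activity.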
# [13] = qHTS profiling for inhibitors of Plasmodium falciparum proliferation (AID 504749); further: nearly all actives have a fitted effect of over 60% in size; conditions: P. falciparum in erythrocytes, SYBR Green DNA, 72 h, at 28.7 µM (top of the series)
# Summary of the method: (§1)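 P. falciparum-infected erythrocytes (0.3% parasitemia, 2.5% hematocrit) incubated with compound 72 h at 37 C, 5% CO2. Parasite DNA detected by SYBR Green after lysis, overnight at room temperature; normalised to 0.29 uM artemisinin and DMSO.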
# [14] = system: 3D7; experiment: as above; conditions: P. falciparum in erythrocytes, SYBR Green DNA, 72 h; series mostly up to 12.8 µM
# Summary of the method: as §1
# [15] = system: 7G8; experiment: as above; conditions: P. falciparum in erythrocytes, SYBR Green DNA, 72 h; series mostly up to 12.8 µM
# Summary of the method: as §1
# [16] = system: AA1029; experiment: as above; conditions: P. falciparum in erythrocytes, SYBR Green DNA, 72 h; series mostly up to 12.8 µM
# Summary of the method: as §1
# [17] = system: AS120; experiment: as above; conditions: P. falciparum in erythrocytes, SYBR Green DNA, 72 h; series mostly up to 28.7 µM
# Summary of the method: as §1
# [18] = system: ATS189; experiment: as above; conditions: P. falciparum in erythrocytes, SYBR Green DNA, 72 h; series mostly up to 12.8 µM
# Summary of the method: as §1
# [19] = system: ATS95; experiment: as above; conditions: P. falciparum in erythrocytes, SYBR Green DNA, 72 h; series mostly up to 12.8 µM
# Summary of the method: as §1
# [20] = system: C2A; experiment: as above; conditions: P. falciparum in erythrocytes, SYBR Green DNA, 72 h; series mostly up to 12.8 µM
# Summary of the method: as §1
# [21] = system: CP185; experiment: as above; conditions: P. falciparum in erythrocytes, SYBR Green DNA, 72 h; series mostly up to 12.8 µM
# Summary of the method: as §1
# [22] = system: CP191; experiment: as above; conditions: P. falciparum in erythrocytes, SYBR Green DNA, 72 h; series mostly up to 12.8 µM
# Summary of the method: as §1
# [23] = system: CP192; experiment: as above; conditions: P. falciparum in erythrocytes, SYBR Green DNA, 72 h; series mostly up to 28.7 µM
# Summary of the method: as §1
# [24] = system: CP194; experiment: as above; conditions: P. falciparum in erythrocytes, SYBR Green DNA, 72 h; series mostly up to 12.8 µM
# Summary of the method: as §1
# [25] = system: CP201; experiment: as above; conditions: P. falciparum in erythrocytes, SYBR Green DNA, 72 h; series mostly up to 12.8 µM
# Summary of the method: as §1
# [26] = system: CP203; experiment: as above; conditions: P. falciparum in erythrocytes, SYBR Green DNA, 72 h; series mostly up to 12.8 µM
# Summary of the method: as §1
# [27] = system: CP211; experiment: as above; conditions: P. falciparum in erythrocytes, SYBR Green DNA, 72 h; series mostly up to 12.8 µM
# Summary of the method: as §1
# [28] = system: CP215; experiment: as above; conditions: P. falciparum in erythrocytes, SYBR Green DNA, 72 h; series mostly up to 28.7 µM
# Summary of the method: as §1
# [29] = system: CP217; experiment: as above; conditions: P. falciparum in erythrocytes, SYBR Green DNA, 72 h; series mostly up to 12.8 µM
# Summary of the method: as §1
# [30] = system: CP237; experiment: as above; conditions: P. falciparum in erythrocytes, SYBR Green DNA, 72 h; series mostly up to 12.8 µM
# Summary of the method: as §1
# [31] = system: CP238; experiment: as above; conditions: P. falciparum in erythrocytes, SYBR Green DNA, 72 h; series mostly up to 12.8 µM
# Summary of the method: as §1
# [32] = system: CP247; experiment: as above; conditions: P. falciparum in erythrocytes, SYBR Green DNA, 72 h; series mostly up to 12.8 µM
# Summary of the method: as §1
# [33] = system: CP250; experiment: as above; conditions: P. falciparum in erythrocytes, SYBR Green DNA, 72 h; series mostly up to 12.8 µM
# Summary of the method: as §1
# [34] = system: CP252; experiment: as above; conditions: P. falciparum in erythrocytes, SYBR Green DNA, 72 h; series mostly up to 12.8 µM
# Summary of the method: as §1
smiles,measurement,setting,value
CN[C@@H](CC(C)C)C(=O)N[C@@H]1C(=O)N[C@H](CC(N)=O)C(=O)N[C@@H]2C(=O)N[C@H]3C(=O)N[C@H](C(=O)N[C@H](C(=O)O)c4cc(O)cc(O)c4-c4cc3ccc4O)[C@H](O)c3ccc(c(Cl)c3)Oc3cc2cc(c3O[C@H]2O[C@@H](CO)[C@@H](O)[C@@H](O)[C@@H]2O[C@@H]2C[C@](C)(N)[C@H](O)[C@H](C)O2)Oc2ccc(cc2Cl)[C@@H]1O,"activity change, negative = inhibition",[1],4.27% [at 17.2 µM] (inactive)
same,"activity change, negative = inhibition",[2],-5.38% [at 17.2 µM] (inactive)
same,"activity, negative = inhibition",[3],7.22% [at 17.2 µM] (inactive)
same,Potency,[4],> 20.6 µM (inactive)
same,Potency,[5],> 20.6 µM (inactive)
same,Potency,[6],inactive
same,Potency,[7],inactive
same,"activity change, negative = inhibition",[8]; at 25.7 µM (top of the series),-2.11% (inactive)
same,max response,[8]; measured here: cell count channel max response,5.45%
same,max response,[8]; measured here: lipid channel max response,3.37%
same,outcome,[9],inactive
same,outcome,[10],inactive
same,Potency,[11],inactive
same,Potency,[12],inactive
same,"activity, negative = inhibition",[13]; parasite line A,3.64% (inactive)
same,"activity, negative = inhibition",[13]; parasite line B,4.98% (inactive)
same,Potency,[14],inactive
same,Potency,[15],inactive
same,Potency,[16],inactive
same,Potency,[17],inactive
same,Potency,[18],inactive
same,Potency,[19],inactive
same,Potency,[20],inactive
same,Potency,[21],inactive
same,Potency,[22],inactive
same,Potency,[23],inactive
same,Potency,[24],inactive
same,Potency,[25],inactive
same,Potency,[26],inactive
same,Potency,[27],inactive
same,Potency,[28],inactive
same,Potency,[29],inactive
same,Potency,[30],inactive
same,Potency,[31],inactive
same,Potency,[32],inactive
same,Potency,[33],inactive
same,Potency,[34],inactive
